Hits are enriched below; roughly 0.37% of the tested compounds scored in any of these assays.
HRas wt GTP: changes GTP binding to wildtype human HRas. GST-Ras wt beads, Bodipy-FL-GTP binding, flow cytometry; actives lie on both sides. P01112. AID 759. GTP binding activity, % at 10 µM. 190,000 tested, 0.14% active;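 active means GTP binding activity at least 20% away from the 100% baseline, either lowered as inhibitor or raised as activator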;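 further: 0% = unlabeled GTP competition control and 100% = no-compound control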
Target sequence (P01112 whole entry, looked up): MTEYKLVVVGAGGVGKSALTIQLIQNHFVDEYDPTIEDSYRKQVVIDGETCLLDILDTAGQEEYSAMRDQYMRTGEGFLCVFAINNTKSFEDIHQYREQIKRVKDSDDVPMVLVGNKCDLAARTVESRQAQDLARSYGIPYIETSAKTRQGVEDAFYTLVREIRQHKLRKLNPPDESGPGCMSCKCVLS
Rab2A wt mod: changes GTP binding to wildtype dog Rab2A, up or down; P61105; AID 760; GTP binding activity, % at 10 µM; 190,000 tested, 0.19% active; GST-Rab2 wt beads, Bodipy-GTP binding, flow cytometry;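 active means GTP binding activity at least 20 points away from 100%, either lowered or raised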;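 further: 0% = beads with excess unlabeled GTP and 100% = no-compound control corrected for plate trend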
Rac1 wt GTP bind: human Rac1 wildtype GTP binding, inhibitors and activators | GST-Rac1 beads, fluorescent GTP binding, flow cytometry; actives lie on both sides; 0 = cold GTP competed, 100 = untreated | GTP binding activity (% of control), % at 10 µM | 190,000 tested, 0.27% active | AID 757;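 active means GTP binding activity at least 20 points away from the 100% control level, either lower or higher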
Rab7 wt GTP bind: modulators of GTP binding to dog Rab7 wildtype GTPase. GST-Rab7 beads, fluorescent GTP binding, flow cytometry; actives lie on both sides; untreated = 100%, excess cold GTP = 0%. GTP binding activity (percent of control), % at 10 µM. 190,000 tested, 0.055% active;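 active means fluorescent GTP binding to Rab7 beads changed by at least 20 points from the 100% baseline, either direction, mostly lower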;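 further: median green fluorescence of bound Bodipy-FL-GTP per Rab7 bead population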
Cdc42 wt GTP: human Cdc42 wildtype GTP binding change, either direction; percent activity (GTP binding), % at 10 µM; GST-Cdc42 beads, Bodipy-GTP binding, flow cytometry; actives lie on both sides; P60953; 190,000 tested, 0.2% active;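 active means percent activity GTP binding at least 20 points away from the 100% baseline, either down as inhibitor or up as activator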;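 further: median bead fluorescence of bound Bodipy-FL-GTP at 100 nM; 0% = excess unlabeled GTP control and 100% = no compound control; below 100% means less GTP binding so inhibitor and above means activator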
Rac1 act GTP bind: alters GTP binding to activated mutant human Rac1; P63000; GST-Rac1 activated beads, fluorescent GTP binding, flow cytometry; actives lie on both sides; 100% means binding = to untreated wells; percent activity (GTP binding), % at 10 µM; 190,000 tested, 0.11% active; AID 764;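 active means GTP binding at least 20 percentage points away from the 100% baseline, in either direction, so actives lie on both sides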
* hit, by the source's call; [ ] = another dose, or the depositor's remark.

SMILES	HRas wt GTP	Rab2A wt mod	Rac1 wt GTP bind	Rab7 wt GTP bind	Cdc42 wt GTP	Rac1 act GTP bind
CC(Oc1ccc(-c2ccccc2)cc1)C(=O)O (centres undefined)	137*[activator]	141*[activator]	157*[activator]	126*[activator]	161*[activator]	130*[activator]
Cc1nc2c(=O)n(C)c(=O)nc-2n(C)n1	88	85	106	87	77*	82
CSc1ncc(/C=C2/C(=O)NC(=O)N(c3ccc(Cl)cc3)C2=O)cn1	98	100	102	95	101	98
COCCCn1c(N)c(C(=O)Nc2sc3c(c2C(=O)OC)CCCC3)c2nc3ccccc3nc21	65*	66*	84	84	67*	82
O=c1[nH]c(=S)[nH]c(O)c1N=Nc1cc2c(cc1[N+](=O)[O-])OCO2	82	81	83	85	79*	79*
CCOc1ccc2[nH]c(=O)c(CN(CCO)C3(c4nnnn4C4CCCCC4)CCCCC3)cc2c1	98	97	99	96	98	97
COc1ccc(-c2cc(=NCCCCCC(=O)O)c3cc(C)ccc3o2)cc1	73*	70*	71*	93	69*	88
Cc1ccc(C2SCC(=O)Nc3c2c(=O)[nH]n3C2CCOC(C)(C)C2)cc1 (centres undefined)	100	101	102	101	102	98
O=C(c1ccc(N2CC3CC(C2)c2cccc(=O)n2C3)c([N+](=O)[O-])c1)N1CCCCC1 (centres undefined)	101	98	101	95	103	99
CCC(C)NC(=O)c1c(N)n(CCCOC)c2nc3ccccc3nc12 (centres undefined)	99	99	99	99	99	98
O=c1[nH]c(=S)[nH]c(O)c1N=Nc1ccc2c(c1)OCO2	93	94	94	97	91	92
CN(C)c1ccc(/C=C/C=C2/C(=O)NC(=O)N(c3ccccc3)C2=O)cc1	81	78*	70*	86	74*	77*
